Inconclusive results are not listed. Active and inactive are the calls of the source. Calls come from the whole dose curve; as a rule, active = well fitted inhibition curve with a large enough effect; inconclusive = small, poorly fitted or top-dose-only effect; inactive = flat fitted curve, though single readings scatter.
Potency is the fitted concentration of half-maximal effect.

One assay is described as follows: qHTS profiling for inhibitors of Plasmodium falciparum proliferation (AID 504749).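 For activity, negative = inhibition: 0% = DMSO vehicle and full inhibition = artemisinin control.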 Note: nearly all actives have a fitted effect of over 60% in size. As to conditions: P. falciparum in erythrocytes, SYBR Green DNA, 72 h; at 28.7 µM (top of the series); parasite line A. The text has this:
NIH National Institute of Allergy and Infectious Diseases [NIAID] NIH Chemical Genomics Center [NCGC] MLPCN Grant: None Assay Provider: Xinzhuan Su, NIAID NCGC Assay Overview: Plasmodium falciparum is a virulent malarial parasite that kills 1-2 million people worldwide each year. Transmitted by mosquitoes, the sporozoite form of the parasite enters the blood stream to infect hepatocytes, where they become merozoites that infect red blood cells (erythrocytes). Within erythrocytes, merozoites begin a […] cycle of growth and division, after which the parasite is released to infect new red blood cells. Gametocytes, which form within erythrocytes as well, circulate in the bloodstream and are ingested by the mosquito, thereby completing the life cycle. To profile malarial isolates for differential chemical responses and to identify inhibitors of malarial growth, an assay that measures P. falciparum growth and replication within erythrocytes was employed. This assay uses a DNA binding fluorescent dye (SYBR Green) to detect parasite DNA following cell lysis. Because mature erythrocytes lack DNA, only Plasmodium-derived DNA is detected.
NCGC Assay Protocol Summary: The SYBR Green viability assay was adapted from a method described previously (Plouffe et al., 2008). For screening 3 ul culture medium was dispensed into 1536 well black clear bottom plates (Aurora Biotechnologies) using a Multidrop Combi (Thermo Fisher Scientific Inc.), 23 nL compounds in DMSO were added by a pin tool (Kalypsys), and 5 ul of erythrocytes infected with P. falciparum (0.3% parasitemia, 2.5% hematocrit final concentration) were added. The plates were incubated at 37 C in a humidified incubator in 5% CO2 for 72 h, and 2 ul lysis buffer (20 mM Tris HCl, 10 mM EDTA, 0.16% saponin, 1.6% triton X, 10X SYBR Green I supplied as 10,000X […] by Invitrogen) was added to each well. The plates were mixed for 25 sec with gentle shaking and incubated overnight at room temperature in the dark. The following morning, fluorescence intensity at 485(14) nm excitation and 535(25) nm emission wavelengths was measured on an EnVision (Perkin Elmer) plate reader. Plate reads were normalized relative to the control inhibitor (0.29 uM artemisinin) and vehicle (DMSO) wells present on each plate and then corrected by an algorithm using vehicle-only control plates at the beginning and end of the compound plate stack.
For orientation: Quantitative high-throughput screening tests each substance at several concentrations.
`C[N+]1(C)C2CC[C@H]1CC(OC(=O)[C@@H](CO)c1ccccc1)C2` (some centres not stated): the activity, negative = inhibition was 0.517% (inactive).
Regarding `O=C1C[C@@H]2OCC=C3CN4CC[C@]56c7ccccc7N1[C@@H]5[C@@H]2[C@H]3C[C@H]46` (tested in a mixture with another compound), the activity, negative = inhibition is -29.7% (inactive).
Regarding `C[C@@H](Cc1ccc(O)cc1)NC[C@@H](O)c1cc(O)cc(O)c1`, the activity, negative = inhibition was 13.4% (inactive).
Same read-out and setting: to `C[N+]1([O-])[C@H]2CC[C@H]1CC(OC(=O)[C@@H](CO)c1ccccc1)C2` (some centres not stated) belongs 6.57% (inactive); to `C[C@@H]1O[C@@H](O[C@H]2C[C@@H](O)[C@@]3(CO)[C@H]4[C@H](O)C[C@]5(C)[C@@H](C6=CC(=O)OC6)CC[C@]5(O)[C@H]4CC[C@@]3(O)C2)[C@@H](O)[C@H](O)[C@H]1O`, -4.19% (inactive).

Still in this assay, the particulars now being: P. falciparum in erythrocytes, SYBR Green DNA, 72 h; at 28.7 µM (top of the series); parasite line B.
As for `C[N+]1(C)C2CC[C@H]1CC(OC(=O)[C@@H](CO)c1ccccc1)C2` (some centres not stated), the activity, negative = inhibition is -9.85% (inactive).
For `O=C1C[C@@H]2OCC=C3CN4CC[C@]56c7ccccc7N1[C@@H]5[C@@H]2[C@H]3C[C@H]46` (tested in a mixture with another compound), the activity, negative = inhibition is -15.1% (inactive).
Take `C[C@@H](Cc1ccc(O)cc1)NC[C@@H](O)c1cc(O)cc(O)c1`: the activity, negative = inhibition was 5.16% (inactive).
On to `C[N+]1([O-])[C@H]2CC[C@H]1CC(OC(=O)[C@@H](CO)c1ccccc1)C2` (some centres not stated), for which the activity, negative = inhibition is -2.12% (inactive).
The same measure, in the same setting: the result for `C[C@@H]1O[C@@H](O[C@H]2C[C@@H](O)[C@@]3(CO)[C@H]4[C@H](O)C[C@]5(C)[C@@H](C6=CC(=O)OC6)CC[C@]5(O)[C@H]4CC[C@@]3(O)C2)[C@@H](O)[C@H](O)[C@H]1O` reads 10.7% (inactive).

Staying with this assay, now noted: P. falciparum in erythrocytes, SYBR Green DNA, 72 h; parasite line A.
Regarding `C=C[C@@H]1CN2CC[C@H]1C[C@H]2[C@H](O)c1ccnc2ccccc12`, the Potency is 89.1 nM (active).

The same assay, now with this note: P. falciparum in erythrocytes, SYBR Green DNA, 72 h; parasite line B.
Take `C=C[C@@H]1CN2CC[C@H]1C[C@H]2[C@H](O)c1ccnc2ccccc12`: the Potency is 100 nM (active).

Source of the values: PubChem BioAssay (NCATS).
